According to PubChem BioAssay AID720650 (Broad Institute, 2013):
Active and inactive are the calls of the source. How the calls were made is not given here.

Test: C difficile toxins, biochemical counterscreen, UDPG substrate absence, confirmatory dose response (AID 720650)
Settings: series mostly up to 19.5 µM; activity change, negative = inhibition: at the top concentration

SMILES | activity change, negative = inhibition | AC50
COc1ccc(CNC(=O)C2=CC(c3ccc(OC)cc3)=NS(=O)(=O)N2C)cc1 | -8.76% (inactive) | –
COc1ccccc1Nc1nnc(SCc2cc(=O)n3ccsc3n2)s1 | – | > 39 µM (inactive)
COc1cccc(C(CNc2ccc(S(=O)(=O)N3CCN(C)CC3)cc2[N+](=O)[O-])N(C)C)c1 (stereo unspecified) | 12.2% (inactive) | –
Cc1cc(C)c2sc(NNC(=O)C3COc4ccccc4O3)nc2c1 (stereo unspecified) | – | 0.645 µM (active)
Nc1ccccc1-c1nc2ccncc2[nH]1 | 8.76% (inactive) | –
CC(=O)N1CCN(c2ccc(S(C)(=O)=O)cc2[N+](=O)[O-])CC1 | -6.37% (inactive) | –
COC(=O)C[C@H]1CC[C@@H]2[C@@H](COc3ccc(NC(=O)c4cccc(OC)c4)cc3C(=O)N2C)O1 | -6.96% (inactive) | –
CCn1c(SCC(=O)OC)nnc1-c1ccccc1 | -3.54% (inactive) | –
CCOC(=O)N1CCN=C1SCc1ccc(Cl)c(Cl)c1 | -20.3% (inactive) | –
Oc1ccc2c(ccc3[nH]cnc32)c1 | – | 20.8 µM (active)
Cc1cccc(/C=C/c2onc(C)c2S(=O)(=O)N2CCC(C(=O)N3CCCCC3)CC2)c1 | -16.6% (inactive) | –
O=C(NNc1nc2c(F)cccc2s1)C1COc2ccccc2O1 (stereo unspecified) | – | 0.34 µM (active)
O=C(N/C(=C\c1ccc(O)cc1)C(=O)N1CCCCC1)c1ccccc1 | -3.64% (inactive) | –
CCNC(=O)C[C@H]1CC[C@@H]2[C@@H](COc3ccc(NC(=O)c4cccc(OC)c4)cc3C(=O)N2C)O1 | – | > 39 µM (inactive)
Cn1ncc(Cl)c1C(=O)N/N=C/c1cccc(OC2CSC2)c1 | – | > 39 µM (inactive)
Cc1ccc(C(=O)NCCn2cc(SCC(=O)Nc3cc(C)on3)c3ccccc32)cc1 | -12.2% (inactive) | –
